# PubChem BioAssay (Tox21)
# “And” between values parts separate entries of the source, which are not always exact repeats. Equal values may be shown once. Records with an inconclusive call do not appear. Where a call stands in place of a potency, no number is given. The source holds several records for some structures; these can differ, active in one and inactive in another. The source made the active and inactive calls. Calls come from the whole dose curve; as a rule, active = well fitted curve in the direction sought with a large enough effect in the repeat runs; inconclusive = weak or mixed curves; inactive = no such curve, though single readings can be large; an effect the other way counts as inactive or inconclusive.
# What was measured:
# [1] = Caspase-3/7 induction in HepG2 cells by small molecules, qHTS assay (AID 1346978); note: nearly all actives have a fitted effect of over 15% in size; note: potency is the fitted concentration of half-maximal effect
# Summary of the method: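 Wild-type HepG2 cells (2,000/well) were settled 5 h at 37 C, 5% CO2, then exposed to compounds in DMSO for 17 h. Caspase-3/7 activity was read by luminescence 30 min after adding Caspase-Glo 3/7 reagent at room temperature.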
# [2] = Caspase-3/7 induction in CHO-K1 cells by small molecules, qHTS assay (AID 1346980); note: nearly all actives have a fitted effect of over 15% in size; note: potency is the fitted concentration of half-maximal effect
# Summary of the method: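 Wild-type cells were seeded at 1,500 per well and settled 5 hr at 37 C, 5% CO2, then exposed to DMSO-dissolved compounds for 17 hr. Caspase-Glo 3/7 reagent was added, and luminescence was read after 30min at room temperature.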
# [3] = Caspase-3/7 induction in HepG2 cells by small molecules, qHTS cell viability counter screen (AID 1346981); note: nearly all actives have a fitted effect of over 30% in size; note: potency is the fitted concentration of half-maximal effect
# Summary of the method: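 Multiplexed with the caspase-3/7 assay: HepG2 cells, 16 hr compound treatment, CellTiter-Fluor viability detection by fluorescence.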
# [4] = target: Nuclear receptor subfamily 1 group I member 2 (Homo sapiens) (UniProt O75469); assay: Human pregnane X receptor (PXR) small molecule agonists, qHTS assay (AID 1346982); note: nearly all actives have a fitted effect of over 35% in size; note: potency is the fitted concentration of half-maximal effect
# Summary of the method: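 We seeded PXR-Luc HepG2 cells in assay medium containing 5% charcoal-stripped FBS, added compounds 5 hr later, incubated 24 hr, and read luminescence with ONE-Glo reagent.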
# [5] = target: Cytochrome P450 2D6 (Homo sapiens) (UniProt P10635); assay: Cytochrome P450 Family 2 Subfamily D Member 6 (CYP2D6) small molecule antagonists: luciferase reporter qHTS assay (AID 1671196); note: nearly all actives have a fitted effect of over 50% in size; note: potency is the fitted concentration of half-maximal effect
# Summary of the method: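 Luminescence (RLU), read 20 min after detection reagent, indicated CYP2D6 conversion of proluciferin to luciferin during a 1 h NADPH-dependent reaction at room temperature.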
# [6] = target: Cytochrome P450 2C19 (Homo sapiens) (UniProt P33261); assay: Cytochrome P450 Family 2 Subfamily C Member 19 (CYP2C19) small molecule antagonists: luciferase reporter qHTS assay (AID 1671197); note: nearly all actives have a fitted effect of over 65% in size; note: potency is the fitted concentration of half-maximal effect
# Summary of the method: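 CYP2C19 P450-Glo, 1536-well qHTS. Cpd + enzyme/proluciferin substrate 10 min RT; + NADPH regen, 37C 1 h; stop with luciferin detection reagent, 20 min RT, luminescence (RLU). Pos ctrl ketoconazole.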
# [7] = Caspase-3/7 induction in CHO-K1 cells by small molecules, qHTS cell viability counter screen (AID 1346979); note: nearly all actives have a fitted effect of over 35% in size; note: potency is the fitted concentration of half-maximal effect
# Summary of the method: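 Wild-type CHO-K1 cells (1,500/well) treated with compound after 5 h plating; after 16 h at 37C, viability read as CellTiter-Fluor fluorescence following 1 h reagent incubation, in the same wells as the caspase read.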
# [8] = target: Nuclear receptor subfamily 1 group I member 2 (Rattus norvegicus) (UniProt Q9R1A7); assay: Rat pregnane X receptor (rPXR) activation by small molecules, qHTS assay (AID 1346983); settings: rPXR luciferase reporter cells, One-Glo luminescence, 24 h; max activation: stronger effect = higher value; note: nearly all actives have a fitted effect of over 20% in size
# Summary of the method: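 Cell-based rPXR luciferase reporter assay, 2,000 cells per well, rested 5hr at 37 C before compound addition in DMSO, then 24 hr at 37 C. One-Glo reagent was added and luminescence read after 30 min at room temperature.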
# [9] = target: Nuclear receptor subfamily 1 group I member 2 (Homo sapiens) (UniProt O75469); assay: CYP3A4 induction through human pregnane X receptor (PXR) by small molecules, qHTS assay (AID 1346984); note: nearly all actives have a fitted effect of over 40% in size; note: potency is the fitted concentration of half-maximal effect
# Summary of the method: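 qHTS, concentration-response format: HepG2 DPX-2 line, PXR/CYP3A4-luc. Exposure 24 h, 37C. Substrate Luciferin-IPA 3uM final, 3 h. Detection One-Glo, 30 min RT.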
# [10] = target: Nuclear receptor subfamily 1 group I member 2 (Homo sapiens) (UniProt O75469); assay: Human pregnane X receptor (PXR) activation by small molecules, qHTS assay (AID 1346985); note: nearly all actives have a fitted effect of over 40% in size; note: potency is the fitted concentration of half-maximal effect
# Summary of the method: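 DPX-2 cells (HepG2 co-transfected with a PXR response element and a CYP3A4-promoter luciferase construct) were seeded at 2,000 per well, rested 5 hr at 37C, then exposed to DMSO-dissolved compounds for 24 hr. Activation was read as luciferase luminescence.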
# Nuclear receptor subfamily 1 group I member 2 (Homo sapiens), sequence (O75469 whole entry, looked up): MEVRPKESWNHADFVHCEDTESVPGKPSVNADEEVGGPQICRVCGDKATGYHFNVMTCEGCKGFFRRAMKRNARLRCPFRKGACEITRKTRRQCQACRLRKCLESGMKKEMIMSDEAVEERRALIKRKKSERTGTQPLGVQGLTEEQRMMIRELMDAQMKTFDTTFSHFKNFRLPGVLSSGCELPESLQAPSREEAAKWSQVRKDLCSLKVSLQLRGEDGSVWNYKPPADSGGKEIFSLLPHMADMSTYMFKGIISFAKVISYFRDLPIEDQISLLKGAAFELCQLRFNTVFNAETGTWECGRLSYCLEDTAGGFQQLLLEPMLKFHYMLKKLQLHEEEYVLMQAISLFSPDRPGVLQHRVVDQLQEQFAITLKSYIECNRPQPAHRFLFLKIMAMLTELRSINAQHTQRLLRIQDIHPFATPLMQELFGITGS
# Cytochrome P450 2C19 (Homo sapiens), sequence (P33261 whole entry, looked up): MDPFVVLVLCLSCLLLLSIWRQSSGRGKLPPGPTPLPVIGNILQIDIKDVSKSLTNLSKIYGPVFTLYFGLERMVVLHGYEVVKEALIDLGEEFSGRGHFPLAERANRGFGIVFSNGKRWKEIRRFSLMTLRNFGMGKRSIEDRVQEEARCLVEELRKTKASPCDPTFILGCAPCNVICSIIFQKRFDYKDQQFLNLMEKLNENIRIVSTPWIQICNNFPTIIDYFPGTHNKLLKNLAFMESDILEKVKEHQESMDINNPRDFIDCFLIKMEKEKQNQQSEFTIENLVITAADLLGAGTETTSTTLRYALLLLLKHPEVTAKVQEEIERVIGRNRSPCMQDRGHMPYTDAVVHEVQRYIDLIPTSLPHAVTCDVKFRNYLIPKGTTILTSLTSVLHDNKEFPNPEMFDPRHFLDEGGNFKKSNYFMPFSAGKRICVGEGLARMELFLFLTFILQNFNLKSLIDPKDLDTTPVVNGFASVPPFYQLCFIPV
# Cytochrome P450 2D6 (Homo sapiens), sequence (P10635 whole entry, looked up): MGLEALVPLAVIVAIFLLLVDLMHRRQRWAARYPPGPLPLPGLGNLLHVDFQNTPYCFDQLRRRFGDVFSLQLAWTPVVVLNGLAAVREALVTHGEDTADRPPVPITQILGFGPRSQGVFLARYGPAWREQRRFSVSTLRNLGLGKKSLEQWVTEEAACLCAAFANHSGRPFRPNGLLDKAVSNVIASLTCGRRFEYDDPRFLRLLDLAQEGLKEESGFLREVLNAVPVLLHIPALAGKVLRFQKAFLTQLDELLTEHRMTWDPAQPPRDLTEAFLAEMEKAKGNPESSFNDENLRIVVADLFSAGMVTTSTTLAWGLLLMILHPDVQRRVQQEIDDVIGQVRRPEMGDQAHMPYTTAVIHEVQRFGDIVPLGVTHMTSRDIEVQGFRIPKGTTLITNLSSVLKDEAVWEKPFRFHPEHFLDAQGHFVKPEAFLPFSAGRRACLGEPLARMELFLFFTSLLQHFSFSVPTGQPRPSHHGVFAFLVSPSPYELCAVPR
# Nuclear receptor subfamily 1 group I member 2 (Rattus norvegicus), sequence (Q9R1A7 whole entry, looked up): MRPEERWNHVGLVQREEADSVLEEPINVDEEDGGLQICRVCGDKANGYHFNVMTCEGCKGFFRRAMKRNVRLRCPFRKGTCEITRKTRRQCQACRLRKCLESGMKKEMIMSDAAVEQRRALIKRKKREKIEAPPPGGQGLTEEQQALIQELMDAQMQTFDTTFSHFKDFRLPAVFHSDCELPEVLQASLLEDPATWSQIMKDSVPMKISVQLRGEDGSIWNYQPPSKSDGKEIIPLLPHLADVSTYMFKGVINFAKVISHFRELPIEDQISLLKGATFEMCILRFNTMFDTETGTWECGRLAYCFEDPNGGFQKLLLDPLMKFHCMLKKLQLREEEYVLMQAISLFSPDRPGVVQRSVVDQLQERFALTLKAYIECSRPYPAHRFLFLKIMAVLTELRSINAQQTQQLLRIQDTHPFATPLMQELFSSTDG
structure (smiles),measurement,setting,value
CCC(=O)OCCc1ccccc1,Potency,[1],inactive
same,Potency,[2],inactive
same,Potency,[3],inactive
same,Potency,[4],inactive
same,Potency,[5],inactive
same,Potency,[6],inactive
C=C(c1ccc(C(=O)O)cc1)c1cc2c(cc1C)C(C)(C)CCC2(C)C,Potency,[1],68.6 µM (active)
same,Potency,[7],61.1 µM (active)
same,Potency,[4],inactive
same,max activation,[8],-18.2% (inactive)
same,Potency,[9],inactive
same,Potency,[10],inactive
same,Potency,[5],inactive
same,Potency,[6],inactive
CCCOc1sc(C(=O)N2CCC(c3cc(CN)ccc3F)CC2)c(C)c1Br,Potency,[1],44.5 µM (active)
same,Potency,[7],22.3 µM (active)
same,Potency,[3],49.9 µM (active)
same,Potency,[4],inactive
same,Potency,[6],3.66 µM (active)
CN(Cc1cc(Br)cc(Br)c1N)C1CCCCC1,Potency,[1],inactive
same,Potency,[2],inactive
same,Potency,[3],inactive
same,Potency,[4],13.3 µM (active)
same,max activation,[8],-3.03% (inactive)
same,Potency,[9],14.1 µM (active)
same,Potency,[10],8.91 µM (active)
same,Potency,[5],0.0078 µM (active)
same,Potency,[6],4.36 µM (active)
O=C1c2c(O)ccc(O)c2C(=O)c2c(NCCNCCO)ccc(NCCNCCO)c21,Potency,[7],10.6 µM (active)
same,Potency,[2],inactive
same,Potency,[3],11.9 µM (active)
NC(=O)c1nc(-c2cccc(-c3cc(F)ccc3OCC(F)(F)C(F)(F)F)c2)n[nH]1,Potency,[1],inactive
same,Potency,[3],61.1 µM (active)
same,Potency,[4],61.1 µM (active)
same,Potency,[5],79.6 µM (active)
same,Potency,[6],28.3 µM (active)
O=C(Oc1ccccc1)c1cccc(C(=O)Oc2ccccc2)c1,Potency,[1],inactive
same,Potency,[2],inactive
same,Potency,[4],0.456 µM (active)
same,Potency,[5],28.9 µM (active)
same,Potency,[6],2.98 µM (active)
CNC(=S)NN,Potency,[7],19.3 µM (active)
same,Potency,[2],inactive
same,Potency,[3],inactive
COc1cc(C(C)C)c2c(c1)S(=O)(=O)N(COc1cc(=O)n3cccc(OCCN4CCCCC4)c3n1)C2=O,caspase activation,[1],0.878% [at 19 µM] (inactive)
same,caspase-3/7 activation,[2],-0.224% [at 19 µM] (inactive)
same,Potency,[4],13 µM (active)
CC(CN(C)C)CN1c2ccccc2CCc2ccccc21 (stereo not drawn),Potency,[1],inactive
same,Potency,[4],23.7 µM (active)
same,max activation,[8],-1.19% (inactive)
same,Potency,[9],8.91 µM (active)
same,Potency,[5],3.09 µM (active)
S=P(N1CC1)(N1CC1)N1CC1,Potency,[1],inactive
same,Potency,[2],inactive
same,Potency,[3],inactive
same,max activation,[8],-4.01% (inactive)
same,Potency,[9],inactive
same,Potency,[10],inactive
same,Potency,[5],48.6 µM (active)
same,Potency,[6],9.42 µM (active)
CCC(C)C(=O)OC (stereo not drawn),Potency,[1],inactive
same,Potency,[3],inactive
same,Potency,[4],inactive
same,Potency,[5],inactive
same,Potency,[6],inactive
c1cc(OCC2CO2)cc(OCC2CO2)c1 (stereo not drawn),Potency,[7],60.6 µM (active)
same,Potency,[2],inactive
same,Potency,[3],60.6 µM (active)
same,Potency,[4],21.5 µM (active)
Oc1ccc(-c2ccc(O)cc2)cc1,Potency,[1],inactive
same,Potency,[2],inactive
same,Potency,[4],48.9 µM (active)
same,Potency,[6],inactive
O=C1NC2CCCCN2C12CCN(CCCN1c3ccccc3CCc3ccc(Cl)cc31)CC2 (stereo not drawn),Potency,[1],29.8 µM (active)
same,Potency,[3],29.8 µM (active)
same,Potency,[4],inactive
CN1[C@@H]2CC[C@@H]1CC(OC(=O)C(CO)c1ccccc1)C2 (stereo partly drawn),Potency,[7],inactive
same,Potency,[2],inactive
same,Potency,[3],inactive
Cc1ccc(-n2[nH]c(C)c(N=Nc3cccc(-c4cccc(C(=O)O)c4)c3O)c2=O)cc1C,Potency,[1],inactive
same,Potency,[2],inactive
same,Potency,[4],inactive
same,Potency,[6],inactive
CC1CCCCN1CCCOC(=O)c1ccc(OC2CCCCC2)cc1 (stereo not drawn),Potency,[1],inactive
same,Potency,[2],inactive
same,Potency,[3],inactive
same,Potency,[6],inactive
CCCSS/C(CCO)=C(\C)N(C=O)Cc1cnc(C)nc1N,Potency,[1],inactive
same,Potency,[3],inactive
same,max activation,[8],9.56% (inactive)
same,Potency,[9],inactive
same,Potency,[10],inactive
same,Potency,[5],34.7 µM (active)
same,Potency,[6],inactive
C#CC(O)CCC (stereo not drawn),Potency,[1],inactive
same,Potency,[3],inactive
same,Potency,[4],inactive
same,Potency,[5],inactive
same,Potency,[6],inactive
C=C[C@](C)(O)CC[C@@H]1[C@@]2(C)CCCC(C)(C)[C@@H]2CC[C@@]1(C)O,Potency,[1],68.6 µM (active)
same,Potency,[2],inactive
same,Potency,[4],9.69 µM (active)
same,Potency,[6],1 µM (active)
CCCCCCOc1cc(C)c(O)c(C)c1C,Potency,[1],49.2 µM (active)
same,Potency,[4],34.8 µM (active)
same,Potency,[5],25.5 µM (active)
same,Potency,[6],2.02 µM (active)
CC(C)(C)CC(C)(C)c1ccccc1O,Potency,[1],48.8 µM (active)
same,Potency,[3],61.4 µM (active)
same,Potency,[4],21.8 µM (active)
same,Potency,[6],inactive
CC1CNCC(C)O1 (stereo not drawn),Potency,[1],inactive
same,Potency,[2],inactive
same,Potency,[4],inactive
same,Potency,[5],inactive
same,Potency,[6],inactive
Cc1ccc(CCn2c3c(c4cc(Cl)ccc42)CN(C)CC3)cn1,Potency,[1],inactive
same,Potency,[2],inactive
same,Potency,[4],33.5 µM (active)
same,Potency,[5],7.76 µM (active)
same,Potency,[6],17.4 µM (active)
Cc1occc1SSc1ccoc1C,Potency,[1],inactive
same,Potency,[2],inactive
same,Potency,[3],inactive
same,Potency,[5],inactive
same,Potency,[6],inactive
Nc1ccc2cc3ccc(N)cc3nc2c1,Potency,[1],30.6 µM (active) and 29.8 µM (active)
same,Potency,[2],4.86 µM (active) and 11.9 µM (active)
same,Potency,[5],39.9 µM (active)
same,Potency,[6],71 µM (active) and inactive
CCCCC(CC)COC(=O)c1ccc(O)cc1 (stereo not drawn),Potency,[1],inactive
same,Potency,[2],inactive
same,Potency,[4],24.2 µM (active) and 68.6 µM (active)
same,Potency,[5],79.4 µM (active) and 22.4 µM (active)
same,Potency,[6],11.2 µM (active) and 17.8 µM (active)
CCCN(CCc1cccs1)[C@H]1CCc2c(O)cccc2C1,Potency,[1],inactive
same,Potency,[3],inactive
same,Potency,[4],inactive
same,max activation,[8],-1.95% (inactive)
same,Potency,[9],inactive
same,Potency,[10],inactive
same,Potency,[5],0.389 µM (active)
same,Potency,[6],2.45 µM (active)
CC(=O)Oc1ccc(C2(c3ccc(OC(C)=O)cc3)Oc3ccccc3NC2=O)cc1,Potency,[1],inactive
same,Potency,[2],inactive
same,Potency,[3],inactive
same,Potency,[6],6.92 µM (active)
COCC(=O)O[C@]1(CCN(C)CCCc2nc3ccccc3[nH]2)CCc2cc(F)ccc2[C@@H]1C(C)C,Potency,[1],26.6 µM (active)
same,Potency,[3],29.8 µM (active)
same,Potency,[4],1.68 µM (active)
same,max activation,[8],-19.6% (inactive)
same,Potency,[9],inactive
same,Potency,[10],inactive
